According to PubChem BioAssay (NCATS):
Inconclusive results are not listed. The source made the active and inactive calls. Calls come from the whole dose curve; as a rule, active = well fitted curve in the direction sought with a large enough effect; inconclusive = small, poorly fitted or top-dose-only effect, or another doubt; inactive = no such curve, though single readings can be large; an effect the other way counts as inactive or inconclusive.

Tests used:
HEK293 = assay: Cytotoxic Profiling of Annotated Libraries Using Quantitative High-Throughput Screening (AID 1296008); conditions: Five cell lines viability, CellTiter-Glo ATP luminescence, 48-72 h; max response: hits give low values; note: nearly all actives have a fitted effect of over 60% in size; note: potency is the fitted concentration of half-maximal effect; for max response: % is set by controls: 0 for no effect and ±100 for the full control effect
Summary of the method: (§1)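 Cells exposed to compounds for 48 or 72 hr at 37 degrees Celsius. Viability read as ATP-coupled luminescence with CellTiter-Glo after 10 min at room temperature.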

KB-3-1 = assay: as above; conditions: Five cell lines viability, CellTiter-Glo ATP luminescence, 48-72 h; max response: hits give low values
Summary of the method: as §1

NIH3T3 = assay: as above; conditions: Five cell lines viability, CellTiter-Glo ATP luminescence, 48-72 h; max response: hits give low values
Summary of the method: as §1

CAOV3 = assay: Primary qHTS to identify gynecologic anti-cancer compounds using libraries of approved drugs and bioactive compounds (AID 1345084); conditions: Gynecologic cancer cell panel viability, ATPlite luminescence, 48 h; series mostly up to 57.5 µM; note: nearly all actives have a fitted effect of over 55% in size; note: potency is the fitted concentration of half-maximal effect; for activity change, negative = cytotoxicity: % is set by controls: 0 for no effect and ±100 for the full control effect
Summary of the method: (§2)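 ATP-based viability (ATPlite), 1,000 cells/well, 16 h pre-incubation, 48 h compound at 37 C, 5% CO2, 15 min RT before read.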

CASKI = assay: as above; conditions: Gynecologic cancer cell panel viability, ATPlite luminescence, 48 h; series mostly up to 57.5 µM
Summary of the method: as §2

Es-2 = assay: as above; conditions: Gynecologic cancer cell panel viability, ATPlite luminescence, 48 h; series mostly up to 57.5 µM
Summary of the method: as §2

HeLa = assay: as above; conditions: Gynecologic cancer cell panel viability, ATPlite luminescence, 48 h; series mostly up to 57.5 µM
Summary of the method: as §2

Hek293T [1] = assay: as above; conditions: Gynecologic cancer cell panel viability, ATPlite luminescence, 48 h, control line for the selectivity index; series mostly up to 57.5 µM
Summary of the method: as §2

JEG-3 = assay: as above; conditions: Gynecologic cancer cell panel viability, ATPlite luminescence, 48 h; series mostly up to 57.5 µM
Summary of the method: as §2

C33A = assay: as above; conditions: Gynecologic cancer cell panel viability, ATPlite luminescence, 48 h; series mostly up to 57.5 µM
Summary of the method: as §2

HEK293T [2] = assay: qHTS assay to identify novel small-molecules to repurpose for Merkel cell carcinoma treatment (AID 1296009); conditions: MCC and control cell lines, CellTiter-Glo viability, 72 h; at 44.8 µM (top of the series) unless noted; note: nearly all actives have a fitted effect of over 60% in size
Summary of the method: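 Cells were incubated with compound for 72 hr at 37 degree celsius before CellTiter-Glo addition. Luminescence was normalized with no-cell wells as full cytotoxicity and DMSO as baseline.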

CCN(CC)CCN(Cc1ccc(-c2ccc(C(F)(F)F)cc2)cc1)C(=O)Cn1c(SCc2ccc(F)cc2)nc(=O)c2c1CCC2
active: Potency (HEK293) 3.66 µM | Potency (KB-3-1) 20.6 µM | Potency (NIH3T3) 4.61 µM | Potency (CAOV3) 12.6 µM | Potency (CASKI) 25.1 µM

Cc1ccc(NC(=O)Nc2cc(C(F)(F)F)ccc2F)cc1Nc1ccc2c(c1)NC(=O)/C2=C\c1ccc[nH]1
inactive: Potency (CASKI) | Potency (Es-2) | Potency (HeLa) | Potency (Hek293T [1]) | Potency (JEG-3)
active: Potency (HEK293) 11.6 µM | Potency (KB-3-1) 20.6 µM | Potency (NIH3T3) 18.4 µM

Cc1c(C(=O)Nc2ccc(N3CC(C)OC(C)C3)nc2)cccc1-c1ccc(OC(F)(F)F)cc1 (centres undefined)
active: Potency (HEK293) 9.2 µM
inactive: max response (KB-3-1) -28.5% | Potency (C33A) | Potency (CAOV3) | Potency (CASKI) | Potency (Es-2) | Potency (HeLa) | Potency (Hek293T [1]) | Potency (JEG-3)

O=C1NC(=O)C(c2cn3c4c(cccc24)CCC3)C1c1c[nH]c2ccccc12 (centres undefined)
active: Potency (HEK293) 1.03 µM | Potency (KB-3-1) 1.3 µM | Potency (C33A) 20 µM | Potency (Es-2) 10 µM | Potency (HeLa) 3.16 µM
inactive: Potency (CAOV3) | Potency (CASKI)

O=C(Nc1ccc(S(=O)(=O)C(F)(F)F)cc1)C1=CCN(c2ncccc2C(F)(F)F)CC1
active: Potency (HEK293) 8.2 µM | Potency (KB-3-1) 23.1 µM | Potency (NIH3T3) 16.4 µM
inactive: Potency (JEG-3)

CNC(=O)c1cccc(-c2ccc3c(N4CCOC[C@@H]4C)nc(N4CCOC[C@@H]4C)nc3n2)c1
inactive: Potency (JEG-3)
active: Potency (HEK293) 0.366 µM | Potency (KB-3-1) 0.326 µM | Potency (NIH3T3) 1.3 µM | Potency (Hek293T [1]) 1.41 µM

CC(C)C(CO)Nc1nc(Nc2cc(N)cc(Cl)c2)c2ncn(C(C)C)c2n1 (centres undefined)
active: Potency (HEK293) 16.4 µM | Potency (KB-3-1) 10.3 µM | Potency (NIH3T3) 3.66 µM | Potency (HeLa) 25.1 µM

COc1cc(C(=O)NC2CCN(C)CC2)c(F)cc1Nc1ncc2c(n1)N(C1CCCC1)CC(F)(F)C(=O)N2C
active: Potency (HEK293) 0.0184 µM | Potency (KB-3-1) 0.0103 µM | Potency (NIH3T3) 0.82 µM | Potency (C33A) 0.282 µM | Potency (Es-2) 35.5 µM

COc1cc2nc(N3CCC(N4CCCCC4)CC3)nc(NC3CCCCCC3)c2cc1OC
active: Potency (HEK293) 5.17 µM | Potency (KB-3-1) 5.8 µM | Potency (C33A) 25.1 µM | Potency (CAOV3) 7.08 µM

COc1cc(Nc2nc3c(s2)CCCC3c2ccc(F)cc2)ccc1-n1cnc(C)c1 (centres undefined)
active: Potency (HEK293) 11.6 µM | Potency (KB-3-1) 18.4 µM
inactive: Potency (C33A) | Potency (CAOV3) | Potency (CASKI) | Potency (Es-2) | Potency (HeLa) | Potency (Hek293T [1]) | Potency (JEG-3)

C#CC[C@H](c1nc2cc(Cl)ccc2c(=O)n1Nc1ccccc1)N(CCCN)C(=O)c1cccc(Cl)c1F
active: Potency (HEK293) 1.46 µM | Potency (KB-3-1) 0.92 µM | Potency (NIH3T3) 10.3 µM | Potency (Es-2) 7.94 µM | Potency (HeLa) 3.16 µM | Potency (Hek293T [1]) 14.1 µM

C[C@@]1(O)[C@H](O)[C@@H](CO)O[C@H]1n1ccc(N)nc1=O
inactive: outcome (HEK293) | outcome (KB-3-1) | outcome (HEK293T [2]) | Potency (C33A) | Potency (CAOV3) | Potency (CASKI) | Potency (Es-2) | Potency (HeLa) | Potency (Hek293T [1]) | Potency (JEG-3)

C[C@@H]1O[C@@H](O[C@H]2[C@H](O[C@H]3CC[C@@]4(C)C(CC[C@]5(C)C4C=C[C@]46OC[C@@]7(CCC(C)(C)C[C@H]74)[C@@H](O)C[C@]65C)[C@]3(C)CO)O[C@H](CO)[C@@H](O)[C@@H]2O[C@@H]2O[C@H](CO)[C@@H](O[C@@H]3O[C@@H](C)[C@H](O)[C@@H](O)[C@H]3O)[C@H](O)[C@H]2O)[C@H](O)[C@H](O)[C@H]1O (some centres undefined)
active: Potency (HEK293) 3.9 µM
inactive: max response (KB-3-1) -30.1% | activity change, negative = cytotoxicity (C33A) -24.9% [at 11.6 µM] | activity change, negative = cytotoxicity (CAOV3) -6.89% [at 11.6 µM] | activity change, negative = cytotoxicity (CASKI) -6.58% [at 11.6 µM] | activity change, negative = cytotoxicity (Es-2) -4.56% [at 11.6 µM] | activity change, negative = cytotoxicity (HeLa) -11.4% [at 11.6 µM] | activity change, negative = cytotoxicity (Hek293T [1]) -7.26% [at 11.6 µM] | activity change, negative = cytotoxicity (JEG-3) -0.552% [at 11.6 µM]

Cn1c(=O)n(-c2ccc(C(C)(C)C#N)cc2)c2c3cc(C#Cc4cccnc4)ccc3ncc21
active: Potency (HEK293) 0.0893 µM | Potency (KB-3-1) 0.142 µM | Potency (NIH3T3) 0.2 µM | Potency (Hek293T [1]) 0.0891 µM

C/C=C1\[C@H](O[C@@H]2O[C@H](CO)[C@@H](O)[C@H](O)[C@H]2O)OC=C2C(=O)OCCc3ccc(O)c(c3)Oc3ccc(cc3)CCOC(=O)C[C@H]21
inactive: max response (HEK293) -25.1% | max response (KB-3-1) -9.35% | max response (NIH3T3) -1.53% | Potency (C33A) | Potency (Es-2) | Potency (HeLa) | Potency (Hek293T [1])

NC(=O)c1cccc2cn(-c3ccc(C4CCCNC4)cc3)nc12 (centres undefined)
active: Potency (HEK293) 7.31 µM
inactive: max response (KB-3-1) -7.35% | max response (NIH3T3) -14% | Potency (CAOV3) | Potency (CASKI) | Potency (HeLa) | Potency (Hek293T [1]) | Potency (JEG-3)

CC1(C)CCCC2(C)C(C(=O)O)=CCC12 (centres undefined)
inactive: max response (HEK293) -1.36% | max response (KB-3-1) -0.0594% | Potency (C33A) | Potency (CAOV3) | Potency (CASKI) | Potency (Es-2) | Potency (HeLa) | Potency (Hek293T [1]) | Potency (JEG-3)

COc1ccc(-c2ccc3c(N4CCOCC4)nc(N4CC(C)OC(C)C4)nc3n2)cc1CO (centres undefined)
active: Potency (HEK293) 1.16 µM | Potency (KB-3-1) 1.64 µM | Potency (NIH3T3) 1.84 µM | Potency (CASKI) 1.12 µM | Potency (Hek293T [1]) 1.58 µM
inactive: Potency (JEG-3)
